Source: PubChem BioAssay (NCI)
The panel holds about 79,000 compounds, 15% with a hit somewhere; the sample as a whole holds those more often. The source made the active and inactive calls. No stated cut-off is given here; in the data, active means growth inhibition above about 70%; inactive means the rest.

Assays:
[1] = NCI Yeast Anticancer Drug Screen. Data for the wt1 strain (AID 149);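 further: 0% = growth of vehicle-treated wt1 cultures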; settings: S. cerevisiae wt1 strain (SPY 50644) growth inhibition, active compounds read high
Method in brief: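 Compounds are added to wt1 yeast cultures. Growth is then measured. Inhibition is expressed relative to vehicle-treated controls.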

[2] = NCI Yeast Anticancer Drug Screen. Data for the rad50EPP+ strain (AID 151);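 further: 0% = growth of vehicle-treated control cultures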; settings: S. cerevisiae rad50 mutant strain, active compounds read high
Method in brief: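 Compounds were applied to the rad50EPP+ yeast strain, which bears a defined DNA repair alteration, and growth inhibition was determined relative to vehicle-treated cultures.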

[3] = NCI Yeast Anticancer Drug Screen. Data for the mgt1 strain (AID 153); settings: S. cerevisiae mgt1 mutant growth inhibition, active compounds read high
Method in brief: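 Strain: mgt1 yeast, one of a set carrying defined DNA damage repair or cell cycle control alterations. Compound-treated growth compared with vehicle.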

[4] = NCI Yeast Anticancer Drug Screen. Data for the rad50 strain (AID 155);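 further: 0% = growth of vehicle-only cultures of the same strain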; settings: S. cerevisiae rad50 strain growth inhibition, active compounds read high
Method in brief: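 Inhibition values express reduced yeast growth in compound-treated cultures relative to vehicle-treated controls.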

[5] = NCI Yeast Anticancer Drug Screen. Data for the mec2-1 strain (AID 157); settings: S. cerevisiae mec2-1 strain, active compounds read high
Method in brief: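 Strain: mec2-1 (DNA repair/cell cycle alteration). Compound exposure, then growth measured; inhibition expressed relative to vehicle.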

[6] = NCI Yeast Anticancer Drug Screen. Data for the rad14 strain (AID 159);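 further: 0% = growth of vehicle-treated control cultures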; settings: S. cerevisiae rad14 strain growth inhibition, active compounds read high
Method in brief: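 A mutant yeast strain defective in DNA damage repair is treated with compound; inhibition of its growth is scored against untreated, vehicle-exposed cultures.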

[7] = NCI Yeast Anticancer Drug Screen. Data for the sgs1 mgt1 strain (AID 161);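 further: 0% = growth of cultures given vehicle only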; settings: S. cerevisiae sgs1 mgt1 strain, active compounds read high
Method in brief: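 Mutant yeast exposed to compound; growth scored against vehicle-only wells.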

[8] = NCI Yeast Anticancer Drug Screen. Data for the CLN2oe strain (AID 163);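 further: 0% = growth of vehicle-only control cultures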; settings: S. cerevisiae CLN2oe strain, active compounds read high
Method in brief: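 Growth of a genetically modified yeast strain is measured after compound exposure and compared with cultures given vehicle alone.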

[9] = NCI Yeast Anticancer Drug Screen. Data for the cln2 rad14 strain (AID 165);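 further: 0% = growth equal to vehicle treated cultures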; settings: S. cerevisiae cln2 rad14 strain, active compounds read high
Method in brief: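 Compounds are applied to the cln2 rad14 yeast strain, and growth is then compared with that of vehicle-treated cultures to give inhibition.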

[10] = NCI Yeast Anticancer Drug Screen. Data for the bub3 strain (AID 167); settings: S. cerevisiae bub3 mutant strain, active compounds read high
Method in brief: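 Steps: expose the mutant yeast strain to compound; grow alongside vehicle-treated cultures; measure growth; express inhibition against the vehicle cultures.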

[11] = NCI Yeast Anticancer Drug Screen. Data for the wt2 strain (AID 169);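 further: 0% = growth of vehicle-treated yeast cultures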; settings: S. cerevisiae wt2 strain growth inhibition, active compounds read high
Method in brief: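 This strain belongs to a panel of yeast strains with defined genetic alterations in DNA damage repair or cell cycle control. Compounds are applied, and growth inhibition is measured against vehicle-treated cultures.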

[12] = NCI Yeast Anticancer Drug Screen. Data for the mlh1 strain (AID 171);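 further: 0% = growth of vehicle-treated control cultures of the same strain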; settings: S. cerevisiae mlh1 strain growth inhibition, active compounds read high
Method in brief: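 Growth of the mutant yeast strain after compound exposure, expressed as inhibition relative to vehicle-only controls.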

[13] = NCI Yeast Anticancer Drug Screen. Data for the sgs1 strain (AID 173);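 further: 0% = growth of vehicle-only control cultures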; settings: S. cerevisiae sgs1 mutant, active compounds read high
Method in brief: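 Growth of a yeast strain bearing a defined genetic alteration is measured after compound treatment. Inhibition is expressed relative to vehicle-only controls.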

[14] = NCI Yeast Anticancer Drug Screen. Data for the mlh1 rad18 strain (AID 175); settings: S. cerevisiae mlh1 rad18 strain growth inhibition, active compounds read high
Method in brief: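 Read-out is yeast growth inhibition, calculated against vehicle-only controls. The compound was applied to a strain engineered with DNA damage repair alterations.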

[15] = NCI Yeast Anticancer Drug Screen. Data for the rad52 strain (AID 147);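 further: 0% = growth of vehicle-treated control cultures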; settings: S. cerevisiae rad52 mutant growth inhibition, active compounds read high
Method in brief: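 Compounds are applied to a genetically defined yeast strain lacking normal DNA damage repair, and inhibition of growth is expressed relative to cultures given vehicle only.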

[16] = NCI Yeast Anticancer Drug Screen. Data for the rad18 strain (AID 177); settings: S. cerevisiae rad18 mutant growth inhibition, active compounds read high
Method in brief: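 Growth of the mutant yeast strain after compound exposure, normalised to vehicle-only cultures.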

[17] = at 5.0 µM (retest, dose inferred, filed as 0.5)
[18] = at 50.0 µM (retest, dose inferred, filed as 5.0)

Measured: growth inhibition

Nc1nc(Nc2ccccc2)nc(Nc2ccccc2)n1
active: [1]; at 100.0 µM 81% | [3]; at 100.0 µM 92% | [4]; at 50.0 µM 93.5% | [4]; at 100.0 µM 93% | [5]; at 50.0 µM 85.8% | [5]; at 100.0 µM 81% | [6]; at 100.0 µM 95% | [7]; at 50.0 µM 94% | [8]; at 100.0 µM 87% | [9]; at 50.0 µM 81.2% | [10]; at 50.0 µM 91.5% | [10]; at 100.0 µM 95% | [11]; at 100.0 µM 96% | [12]; at 100.0 µM 97% | [13]; at 100.0 µM 97% | [14]; at 50.0 µM 96.5%
inactive: [1]; at 1.2 µM -3% | [1]; at 3.7 µM -10% | [1]; at 11.0 µM -12% | [1]; at 33.0 µM -15% | [2]; at 1.2 µM 1% | [2]; at 3.7 µM -6% | [2]; at 11.0 µM 21% | [2]; at 33.0 µM 28% | [2]; at 100.0 µM 50% | [3]; at 1.2 µM -1% | [3]; at 3.7 µM -7% | [3]; at 11.0 µM -3% | [3]; at 33.0 µM 2% | [4]; at 1.2 µM -6% | [4]; at 3.7 µM -10% | [4]; [17] 4% | [4]; at 11.0 µM -6% | [4]; at 33.0 µM 11% | [4]; [18] 7% | [5]; at 1.2 µM -1% | [5]; at 3.7 µM 1% | [5]; [17] -2% | [5]; at 11.0 µM -1% | [5]; at 33.0 µM -2% | [5]; [18] 21% | [6]; at 1.2 µM 5% | [6]; at 3.7 µM 1% | [6]; at 11.0 µM 1% | [6]; at 33.0 µM 36% | [7]; [17] 3% | [7]; [18] 66% | [8]; at 1.2 µM -7% | [8]; at 3.7 µM -6% | [8]; at 11.0 µM -6% | [8]; at 33.0 µM -3% | [9]; [17] -4% | [9]; [18] 8% | [10]; at 1.2 µM -4% | [10]; at 3.7 µM -3% | [10]; [17] -5% | [10]; at 11.0 µM -8% | [10]; at 33.0 µM 5% | [10]; [18] 32% | [11]; at 1.2 µM -15% | [11]; at 3.7 µM -8% | [11]; at 11.0 µM -7% | [11]; at 33.0 µM 66% | [12]; at 1.2 µM -6% | [12]; at 3.7 µM -2% | [12]; at 11.0 µM -3% | [12]; at 33.0 µM 35% | [13]; at 1.2 µM -10% | [13]; at 3.7 µM -3% | [13]; at 11.0 µM 6% | [13]; at 33.0 µM 57% | [14]; [17] 0% | [14]; [18] 58%

Cc1ccc(S(=O)(=O)N/N=C/c2c(O)ccc3ccccc23)cc1
inactive: [15]; at 1.2 µM -8% | [15]; at 3.7 µM 9% | [1]; at 1.2 µM -8% | [1]; at 3.7 µM -15% | [1]; at 11.0 µM 37% | [1]; at 33.0 µM 59% | [2]; at 1.2 µM -6% | [2]; at 3.7 µM 3% | [2]; at 11.0 µM -16% | [2]; at 33.0 µM -8% | [2]; at 100.0 µM 24% | [4]; at 1.2 µM 19% | [4]; at 3.7 µM 10% | [4]; [17] 36% | [5]; at 1.2 µM -1% | [5]; at 3.7 µM 1% | [5]; [17] 53% | [5]; at 11.0 µM 55% | [5]; at 33.0 µM 66% | [7]; [17] -10% | [8]; at 1.2 µM -17% | [8]; at 3.7 µM 8% | [8]; at 11.0 µM 52% | [8]; at 33.0 µM 58% | [9]; [17] 21% | [10]; at 1.2 µM 17% | [10]; at 3.7 µM 34% | [10]; [17] 37% | [10]; at 11.0 µM 55% | [11]; at 1.2 µM -5% | [11]; at 3.7 µM -9% | [11]; at 11.0 µM 43% | [12]; at 1.2 µM -30% | [12]; at 3.7 µM -42% | [12]; at 11.0 µM 49% | [12]; at 33.0 µM 56% | [13]; at 1.2 µM 26% | [13]; at 3.7 µM 42% | [14]; [17] 44% | [14]; [18] 64% | [16]; at 1.2 µM 8% | [16]; at 3.7 µM 17%
active: [15]; at 11.0 µM 81% | [15]; at 33.0 µM 83% | [15]; at 100.0 µM 79% | [1]; at 100.0 µM 84% | [4]; at 11.0 µM 79% | [4]; at 33.0 µM 82% | [4]; [18] 86% | [4]; at 50.0 µM 79.9% | [4]; at 100.0 µM 78% | [5]; [18] 79% | [5]; at 50.0 µM 79.5% | [5]; at 100.0 µM 79% | [7]; [18] 91% | [8]; at 100.0 µM 71% | [9]; [18] 89% | [10]; at 33.0 µM 70% | [10]; [18] 85% | [10]; at 100.0 µM 77% | [11]; at 33.0 µM 81% | [11]; at 100.0 µM 88% | [12]; at 100.0 µM 78% | [13]; at 11.0 µM 76% | [13]; at 33.0 µM 80% | [13]; at 100.0 µM 87% | [14]; at 50.0 µM 78.5% | [16]; at 11.0 µM 87% | [16]; at 33.0 µM 87% | [16]; at 100.0 µM 83%
